# HPGD inh: qHTS Assay for Inhibitors of HPGD (15-Hydroxyprostaglandin Dehydrogenase). hit rate 4.3% among 150,000. purified HPGD, NADH fluorescence kinetic, PGE2 substrate. AID 894, 2007. 15-hydroxyprostaglandin dehydrogenase [NAD(+)] (Homo sapiens), P15428. Potency, µM, without a hit: at the top dose activity change, negative = inhibition, usual class: inhibitors; also: % is scaled to controls: 0 for no effect and ±100 for the full control effect
# Target sequence (P15428 whole entry, looked up): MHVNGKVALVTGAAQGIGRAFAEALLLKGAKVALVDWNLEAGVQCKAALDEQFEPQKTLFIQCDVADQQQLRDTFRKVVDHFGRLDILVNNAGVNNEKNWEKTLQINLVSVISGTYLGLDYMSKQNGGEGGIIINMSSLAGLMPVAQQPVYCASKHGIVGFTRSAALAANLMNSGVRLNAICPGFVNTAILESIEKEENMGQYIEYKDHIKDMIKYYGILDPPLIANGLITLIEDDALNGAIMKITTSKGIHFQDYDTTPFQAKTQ
#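 20 nM HPGD preincubated 15 min at room temperature with compound in 50 mM Tris-HCl pH 8, 0.01% Tween 20. Started with 1 mM NAD+ and 30 uM prostaglandin E2; NADH fluorescence (360/450 nm) read 5 times over 30-s intervals, last minus first.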
# HTT cytoprotect: qHTS Multiplex Assay to Identify Dual Action Probes in a Cell Model of Huntington: Cytoprotection (ATP); PC12 HTT-Q103 induced, cytoprotection, ATP luminescence, 40 h; Potency, µM (doses to about 56.4 µM), for inactives: cytoprotection (ATP increase), usual class: activators; hit rate 0.14% among 230,000; AID 1471, 2008; active = well fitted curve in the direction sought with a large enough effect; inconclusive = small, poorly fitted or top-dose-only effect, or another doubt; inactive = no such curve, though single readings can be large; an effect the other way counts as inactive or inconclusive; also: % of control where 0% means no effect; nearly all actives have a fitted effect of over 45% in size
#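 Compounds were screened for protection of PC12 cells against cell death after tebufenozide induction (100 nM final) of mutant Huntingtin exon 1 (Q103) fused to GFP.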
# LMNA splice mod: qHTS Assay for Modulators of Lamin A Splicing; HeLa LMNA splicing GFP/RFP minigene ratio, 48 h; Potency, µM (titrated, usually from 46.1 µM), for inactives: at the highest dose ratio change, negative = inhibition, most hits filed as inhibitors; hit rate 0.01% among 200,000; active = well fitted inhibition curve with a large enough effect in the signal ratio, with a control signal flat, not every such curve was filed as active; inconclusive = small, poorly fitted or top-dose-only effect, or effect the other way, or a change in a side signal; the % refers to the signal ratio; also: % is scaled to controls: 0 for no effect and ±100 for the full control effect
#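 S3 HeLa stable clones carrying a lamin A-EGFP splicing minigene plus DsRed2 were seeded at 600 cells/well in Opti-MEM with 2% FBS, pin-dosed and incubated 48 h at 37°C. Acumen cytometry (488 nm) gave the GFP/RFP total-intensity ratio.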
# ALDH1A1 block: qHTS Assay for Inhibitors of Aldehyde Dehydrogenase 1 (ALDH1A1) | Aldehyde dehydrogenase 1A1 (Homo sapiens), P00352 | AID 1030, 2008 | Purified ALDH1A1, NADH fluorescence, propionaldehyde substrate | Potency, µM (series often up to 75.3 µM), without a hit: at the highest dose activity, negative = inhibition, actives largely listed as inhibitors | hit rate 7.3% among 220,000;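 also: plate controls were no enzyme wells and a reference inhibitor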
# Target sequence (P00352 whole entry, looked up): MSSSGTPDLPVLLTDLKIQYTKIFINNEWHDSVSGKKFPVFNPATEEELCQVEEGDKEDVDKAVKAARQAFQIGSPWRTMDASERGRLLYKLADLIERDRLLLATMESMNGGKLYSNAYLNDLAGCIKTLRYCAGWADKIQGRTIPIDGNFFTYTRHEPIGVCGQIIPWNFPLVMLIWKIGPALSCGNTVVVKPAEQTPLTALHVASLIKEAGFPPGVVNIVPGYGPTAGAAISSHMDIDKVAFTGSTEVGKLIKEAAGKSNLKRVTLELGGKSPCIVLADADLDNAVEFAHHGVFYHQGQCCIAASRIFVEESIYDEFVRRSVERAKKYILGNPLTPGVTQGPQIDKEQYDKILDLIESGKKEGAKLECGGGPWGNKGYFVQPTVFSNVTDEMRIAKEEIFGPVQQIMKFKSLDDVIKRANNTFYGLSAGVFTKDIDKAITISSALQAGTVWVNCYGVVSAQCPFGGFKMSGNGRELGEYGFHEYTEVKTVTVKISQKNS
# HttQ103 aggreg: qHTS Multiplex Assay to Identify Dual Action Probes in a Cell Model of Huntington: Aggregate Formation (GFP); PC12 HttQ103-GFP aggregates, Acumen cytometry, 40 h; Potency, µM (highest dose often 46.1 µM), without a hit: top-dose activity change, negative = inhibition, most hits filed as inhibitors; hit rate 1.1% among 220,000; AID 1688, 2009; active = well fitted curve in the direction sought with a large enough effect; inconclusive = small, poorly fitted or top-dose-only effect, or another doubt; inactive = no such curve, though single readings can be large; an effect the other way counts as inactive or inconclusive; also: % is scaled to controls: 0 for no effect and ±100 for the full control effect; nearly all actives have a fitted effect of over 60% in size
#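 PC12/HTTQ103-GFP, ecdysone-inducible; teb 100 nM; cpd qHTS titration; GFP aggregates read on laser cytometer, Ex 488/Em 500-530 nm.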
# Numbers without * were called inactive; ? = inconclusive; nt = no result given; ! = not active in a repeat; [ ] = remark or other dose. Most compounds without a hit are left out; they make up all but 8.8% or so of the library. Unless noted, calls follow the shape of the dose curve; as a rule, active = well fitted inhibition curve with a large enough effect (not every such curve was filed as active); inconclusive = small, poorly fitted or top-dose-only effect, or another doubt; inactive = no such curve, though single readings can be large or run the other way. Potency is read from the fitted curve at half-maximal effect.
SMILES,HPGD inh,HTT cytoprotect,LMNA splice mod,ALDH1A1 block,HttQ103 aggreg
Cc1ccc(/C=C/C(=O)c2ccc(O)cc2)cc1,nt,4%[10 µM],nt,nt,9%[9.22 µM]
Cc1ccc2cc(CN(CC3CCCO3)C(=S)NCc3ccco3)c(=O)[nH]c2c1 (stereo not given),nt,-12%[10 µM],?,3.5µM*,3%[9.22 µM]
O=Cc1cnc(N2CCN(c3ccccc3)CC2)s1,nt,-12%,nt,4µM*,26%
COc1ccc(/C=c2\sc3nc(=O)c(C)nn3c2=O)c(OC)c1,nt,-17%,-15%[46 µM],22µM*,16%
CCOc1ccc(C(=O)CSc2nnc(C3CC3)n2C)cc1,-25%,-9%[10 µM],-13%,7.9µM*,5%
Cc1ccc(S(=O)(=O)N2CCOCC2)cc1NC(=O)CSc1nnnn1C,nt,-39%,nt,-9%,10%
Cc1ccc(NC(=S)c2nc3ccccc3[nH]2)c(C)c1,32µM*,-24%[10 µM],4%,?,?
CCC(Sc1nc2nccnc2c(=O)n1Cc1ccccc1Cl)C(=O)NC1CCCCC1 (stereo not given),nt,nt,-2%[46 µM],nt,nt
Cc1ccc2[nH]c(=O)c(CN(CC3CCCO3)C(=S)Nc3ccccc3)cc2c1 (stereo not given),-20%,-9%[10 µM],-15%,14µM*,-15%
O=C(CSC1CC(=O)N(CCc2ccccc2)C1=O)Nc1ccc(Br)cc1 (stereo not given),0%,-1%,16%,-7%,12%
O=C(c1ccccc1)c1cnc(Nc2ccccc2Cl)s1,-30%,-61%,-9%,?,?
O=C(CSc1ncccn1)NC(=O)NCc1ccco1,nt,-8%,2%[46 µM],-5%,10%
O=[N+]([O-])c1ccc(N2CCN(C(=S)NCc3ccc(Cl)cc3)CC2)cc1,nt,-25%[10 µM],nt,11µM*,-7%[9.22 µM]
CC1CCN(C(=S)Nc2ccc3nc4n(c(=O)c3c2)CCCCC4)CC1,13µM*,-9%[10 µM],?,?,9%
O=C(COC(=O)c1ccc2ccccc2n1)c1ccccc1,nt,-27%,18%[46 µM],-13%,1%
O=C(CSC1CC(=O)N(CCc2ccccc2)C1=O)Nc1cccc(Cl)c1 (stereo not given),7.9µM*,14%[10 µM],0%,-7%,-15%
COc1ccc(S(=O)(=O)NCc2ccc(C(=O)N3CCc4ccccc4C3)cc2)cc1,2.8µM*,0%[10 µM],?,3%,-27%
CCOC(=O)N1CCN(c2ncnc3c2cnn3-c2ccc(Cl)cc2)CC1,?,-11%[10 µM],?,4µM*,5%
S=c1[nH]nc(-c2ccc(Br)cc2)n1Cc1ccco1,25µM*,-2%[10 µM],-1%,?,13%
CC(=O)c1ccc(NC(=O)COC(=O)c2ccccc2N=Nc2ccc(N(C)C)cc2)cc1,-24%,-55%[10 µM],?,11%,?
COc1ccc(CN2C(=O)NC(C)(c3ccc(C)cc3)C2=O)cc1F (stereo not given),nt,-6%,-16%[46 µM],0.35µM*,12%
CCOC(=O)c1ccc(NC(=S)N2CCN(CCN=CC3=C(O)CC(C)(C)CC3=O)CC2)cc1,nt,7%[10 µM],?,0.5µM*,?
Cc1cccc(N(Cc2cc3ccccc3[nH]c2=O)S(C)(=O)=O)c1,nt,20%,nt,24µM*,-1%
COc1ccc(-c2[nH]nc3nc(-c4cc(Br)ccc4OC)cc(C(=O)O)c23)cc1,nt,nt,-13%[46 µM],nt,nt
COCCCN=C1NN=C(c2cc(C)n(-c3ccccc3F)c2C)CS1,nt,-114%,nt,25µM*,?
SMILES,HPGD inh,HTT cytoprotect,LMNA splice mod,ALDH1A1 block,HttQ103 aggreg
C=CC#CC[N+]1(CC#Cc2ccccc2)CCOCC1,25µM*,nt,6%,?,-18%
COc1ccc(NC(=O)N2CCCC3(CCNCC3)C2)cc1,-10%,1.6µM*,nt,0%,nt
O=C(Nc1cccs1)NC1CCCC1,32µM*,13%[10 µM],-2%,7.1µM*,13%
CCOc1ccccc1CNC(=O)c1nc(-c2ccc(Cl)cc2)n2c1CCCCC2,nt,nt,-5%[46 µM],nt,nt
Cc1ccc(SCCNS(=O)(=O)c2ccc(F)cc2)cc1,-7%,2%[10 µM],-15%,16µM*,-22%
CC(C)(C)C1CCc2c(sc3nc(-c4cc5cc(Br)ccc5oc4=O)[nH]c(=O)c23)C1 (stereo not given),nt,nt,26%[46 µM],nt,nt
COc1ccc(CCn2c(=S)[nH]c3cc(C(=O)NCc4ccco4)ccc3c2=O)cc1OC,?,-48%,9%,0.05µM*,16%
C=C(C)C(O)C(CC/C=C(\C)C(=O)OCC)OC (stereo not given),nt,-13%[10 µM],nt,11%[13.5 µM],nt
CC(Nc1cccc2ccccc12)C(=O)N/N=C/c1ccc([N+](=O)[O-])cc1 (stereo not given),-22%,-21%[10 µM],?,?,?
CC(C)(C)NC(=S)NNC(=O)c1ccncc1,13µM*,nt,5%,9%,-5%
CCOCC(=O)N1CCN(c2ccc(F)cc2)CC1,-6%,0%[0.074 µM],5%,2.2µM*,11%
Nc1nonc1-n1nnc(C(=O)N/N=C/c2ccc(Br)cc2)c1CSC1=NCCS1,nt,3%[10 µM],-20%,?,-9%
O=C1CN=C(Nc2ccccc2Cl)N1c1ccccc1,-14%,-83%[10 µM],-16%,?,2.8µM*
CC[n+]1ccc(/C=C/c2ccc(N(C)C)cc2)c2ccccc21,nt,-58%[10 µM],?,22µM*,?
CCCCCCc1cc2cc(-c3nnc(-c4cc(OC)c(OC)c(OC)c4)o3)c(=O)oc2cc1O,-23%,-4%[10 µM],-11%,-3%,2.8µM*
Cc1ccc(S(=O)(=O)N2CCN(C(=O)c3cc(=O)[nH]c4ccccc34)CC2)c(C)c1,-27%,-49%,-13%,?,-12%
CCOc1ccc(N2C(=O)CC(Sc3nccc(C)n3)C2=O)cc1 (stereo not given),-5%,-6%[0.074 µM],10%,?,5%
CC(=O)N(Cc1cccnc1)c1nc2c(C)cccc2s1,nt,nt,-2%[46 µM],nt,nt
Cc1ccc(-n2c(Cl)c(Cl)nc(Cl)c2=O)cc1,2.5µM*,nt,?,0.63µM*,4.5µM*
O=C(Nc1cccc(NC(=O)C2C3CC4OC(=O)C2C4C3)c1)c1ccccc1 (stereo not given),nt,14%[10 µM],nt,13%,-2%[9.22 µM]
CCc1ccc(NC(=O)CSc2ccc3nc(-c4ccc(OC)cc4)cn3n2)cc1,nt,nt,26%[46 µM],nt,nt
CCOc1ccc(-c2nnn(CC(=O)c3ccc4c(c3)OCCO4)n2)cc1,-25%,-13%,?,?,-6%
O=C(N1CCCCCC1)N1CCN(S(=O)(=O)c2ccccc2)CC1,-6%,18%,6%,6.3µM*,-11%[9.22 µM]
COC(=O)c1sccc1NC(=O)CSc1ccccc1NS(=O)(=O)c1ccc(F)cc1,-13%,-15%[10 µM],-15%,?,19%
COc1ccc(-c2nc(-c3ccccc3)c(NC(C)C)o2)cc1,-10%,-23%,nt,9%,nt

# From PubChem BioAssay
